According to PubChem BioAssay (NCATS):
Records with an inconclusive call do not appear. Activity calls are given as the source filed them. Calls follow the shape of the dose curve; as a rule, active = well fitted inhibition curve with a large enough effect; inconclusive = small, poorly fitted or top-dose-only effect; inactive = flat fitted curve, though single readings scatter.

These compounds were tested on NIH3T3 (assay: qHTS assay to identify novel small-molecules to repurpose for Merkel cell carcinoma treatment (AID 1296009; also: nearly all actives have a fitted effect of over 60% in size)). Details: MCC and control cell lines, CellTiter-Glo viability, 72 h; series mostly up to 44.8 µM.
Description: MCC is a rare and aggressive neuroendocrine skin cancer with limited treatment options. Approximately 80% of MCCs have the Merkel cell polyomavirus (MCPyV) DNA integrated into the host genome (virus-positive: VP-MCC) and viral oncogenes drive oncogenesis. The remaining MCCs are virus-negative (VN-MCC) and are caused by UV mutagenesis. To identify novel treatments for VP-MCC and/or VN-MCC we screened three VP-MCC cell lines (WAGA, MKL-1, MKL-2), three VN-MCC cell lines (MCC-13, MCC-26, UISO), and four immortalized, non-transformed control cell lines (HaCaT, HEK293T, CRL7250, NIH-3T3) against ~2,400 compounds in the NCGC Pharmaceutical Collection (NPC) and ~1,900 compounds in the Mechanism Interrogation PlatE (MiPE). Using cell viability as a readout (CellTiter-Glo assay) we found both overlapping and distinct drugs that can be repurposed for the treatment of VP-MCC and VN-MCC.
A high-throughput screen was conducted in 1536-well white flat bottom plates (Corning) on a Kalypsys robotic system. Cell lines WAGA, MKL-1, MKL-2, MCC-13, MCC-26, UISO, HaCaT, HEK293T, CRL7250, and NIH-3T3 were screened against 2 small molecule annotated drug libraries NPC and MIPE in dose response (8 and 11 pt. respectively) measuring cell viability after 72 hours of incubation. […] A 1,536 pintool (Kalypsys) was used to transfer 23 nL of compound in DMSO to the 1,536-well assay plates. After 72 hr incubation at 37 degree celsius, 2.5 uL of CellTiter-Glo (Promega) was dispensed into each well using a BiorapTR. Plates were incubated at room temperature for 10 min, transferred to a ViewLux (PerkinElmer) and the luminescence was recorded using an exposure time of 2 seconds. Relative luminescence units (RLUs) were normalized to in-plate controls (no cells as a positive (cytotoxicity) control, DMSO as negative control) and the normalized data was processed using NCATS in-house software.

Structure (SMILES)	outcome
COC1CC(O[C@H]2CC[C@]3(C)C4CC[C@@]5(C)C(=O)[C@]4(CC[C@@H]3C2)CC[C@@H]5C2=CC(=O)OC2)OC(C)C1OC1OC(COC2OC(CO)C(O)C(O)C2O)C(O)C(O)C1O (stereo not given in full)	inactive [at 9.27 µM]
COc1cc2ncnc(Nc3ccc(F)c(Cl)c3)c2cc1O	inactive
Nc1nc2c(nc(Br)n2[C@@H]2O[C@@H]3COP(=O)(O)O[C@H]3[C@H]2O)c(=O)[nH]1	inactive
COc1ccccc1-c1ccc(-c2cn(C(=O)N3CCCCC3Cc3ccccc3)nn2)cc1 (stereo not given)	inactive
COc1cc2ncc(-c3ccccc3)nc2cc1OC	inactive
COc1cc(F)c(C(C)C)cc1-c1ccc(C(F)(F)F)cc1CN1C(=O)OC(c2cc(C(F)(F)F)cc(C(F)(F)F)c2)C1C (stereo not given)	inactive
Nc1c(S(=O)(=O)c2ccccc2)c2nc3ccccc3nc2n1-c1ccc(F)cc1	inactive
Cc1cc(C(=O)Cn2cc(C#N)ccc2=O)c(C)n1Cc1ccccc1	inactive
COc1ccccc1N1CCN(c2ncnc3n[nH]c(Br)c23)CC1	inactive
COc1cc2c(cc1OCCCN1CCCC1)N=C(N)C21CCC1	inactive; activator
CC[C@@H]1C[C@]1(NC(=O)[C@@H]1C[C@@H]2CN1C(=O)[C@H](C(C)(C)C)NC(=O)OCC(C)(C)CCCCc1cccc3c1CN(C3)C(=O)O2)C(=O)NS(=O)(=O)C1CC1	inactive
CN(C)C(CCOc1cccc2ccccc12)c1ccccc1 (stereo not given)	inactive
CC(=O)OC(C)(C)/C=C/C(=O)[C@](C)(O)[C@H]1C(O)C[C@@]2(C)[C@@H]3CC=C4[C@@H](C=C(O[C@@H]5O[C@H](CO)[C@@H](O)[C@H](O)[C@H]5O)C(=O)C4(C)C)[C@]3(C)C(=O)C[C@]12C (stereo not given in full)	inactive [at 17.4 µM]
CCC[C@@]1(CCc2ccccc2)CC(O)=C([C@H](CC)c2cccc(NS(=O)(=O)c3ccc(C(F)(F)F)cn3)c2)C(=O)O1	inactive
COCC(c1ccc(C(F)(F)F)cc1)N1CCN(C2(C)CCN(C(=O)c3c(C)ncnc3C)CC2)CC1C (stereo not given)	inactive
CCOc1ccc(S(=O)(=O)N2CCCCCC2)c2ccccc12	inactive
CN(C)CCOc1cc(NS(=O)(=O)c2c(Cl)cc(C(F)(F)F)cc2Cl)ccc1Cl	inactive
C=C1CCN([C@H](C)[C@](O)(Cn2cncn2)c2ccc(F)cc2F)CC1	inactive
Cc1nnc(-c2ccc(-c3ccc(C(=O)Nc4ccc(O)c(N5CCN(C)CC5)c4)cc3)c(C)c2)o1	inactive
CC(=O)OC(C)(C)/C=C/C(=O)C(C)(O)C1C(O)CC2(C)C3CC=C(C(C)(C)C(=O)O)C(CC(=O)O)C3(C)C(=O)CC12C (stereo not given)	inactive [at 17.4 µM]

Structure (SMILES)	outcome
C[C@@]12C(=O)N(c3ccc(C(=O)Nc4cccc5cccnc45)cc3)C(=O)[C@@H]1[C@@H]1C=C[C@H]2C1	inactive
C=C1CCC2C(C)(C)CCCC2(C)C1CC/C(C)=C\CO (stereo not given)	inactive
CCC(=O)N1CCOc2c(cc(-c3ccc(OC)c(OC)c3)cc2OC[C@H]2CCCN(C)C2)C1	inactive
CC(C)c1c(O)ccc2c1CC[C@H]1C(C)(C)CCC[C@]21C	inactive
COC(=O)c1cc(Br)cnc1N1CCC(NC2CCCCC2)C(O)C1 (stereo not given)	inactive
CN(C)S(=O)(=O)c1ccc(NC(=S)N2CCC(C(O)(c3ccccc3)c3ccccc3)CC2)cc1	inactive
C=C(COC(=O)C(O)C(O)CN)C12OC1C1(C)C(=CC2=O)C(O)C(O)CC1C (stereo not given)	inactive
CCC(C)/C=C(C)/C=C/C1=CC2=C(Cl)C(=O)C(C)(OC(C)=O)C(=O)C2(O)C(OC)O1 (stereo not given)	inactive [at 17.4 µM]
C=CCCN1CCC2(CC1)CN(C(=O)c1c(F)cccc1F)c1ccc(Cl)cc12	inactive
COC(=O)N1CC2(CC2)C[C@H](C(=O)NO)[C@H]1C(=O)N1CCN(c2ccccc2)CC1	inactive
CC(=O)NC(C(=O)O[C@H]1CCC(C)(C)[C@@H]2CC=C3C(=O)OCC3(O)[C@@]12C)C(C)C (stereo not given in full)	inactive
CCn1c(-c2nonc2N)nc2c(C#CC(C)(C)O)ncc(OCC3CCCNC3)c21 (stereo not given)	inactive
Cc1cc(OCCCS(C)(=O)=O)cc(C)c1-c1cccc(COc2ccc3c(c2)OCC3CC(=O)O)c1 (stereo not given)	inactive
O=S(=O)(N[C@H]1CCCC[C@@H]1N1CCOCC1)c1ccc(Cl)cc1	inactive
CC(=O)OC1C(OC(=O)c2ccccc2)C2C(C)(C)CCC(OC(C)=O)C2(C)C23CCC(C)(C2)C(=O)CC13 (stereo not given)	inactive [at 17.4 µM]
COC(=O)c1cc2c(C(F)(F)F)cc(-c3ccccc3)cc2n1O	inactive
CCOC(=O)CCNc1cc(N2CCc3ccccc3CC2)nc(-c2cccnc2)n1	inactive
Cc1ccc(NC(=O)c2ccc(CN3CCNCC3)cc2)cc1Nc1nccc(-c2cccnc2)n1	inactive
COC(=O)CC[C@@H](C)C1CCC2C3CCC4C[C@H](OC(C)=O)CCC4(C)C3C[C@H](O)C21C (stereo not given in full)	inactive
C=C1[C@H]2CC[C@H](C(=O)O)[C@@]23CC[C@H](C3)C1(C)C	inactive
